Here are results for four molecules from PubChem BioAssay (EPA / NIEHS).

The source made the active and inactive calls. How the source made its calls: active means hit-call score of the fitted dose curve at least 0.9, where 1 is the maximum; inactive means score below 0.9.

For assay [1], the target named is Bile acid receptor (Homo sapiens) (UniProt Q96RI1). In words: ATG_IR1_CIS: Attagene CIS-FACTORIAL HepG2 Assay for human Nuclear Receptor Subfamily 1 Group H Member 4 (NR1H4), IR1 submotif (AID 2282946). Particulars: IR1 reporter transcription, actives raise or lower the signal. An outline of the steps: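 Fluorescence of capillary-separated, HpaI-digested RT-PCR reporter products gave IR1-element mRNA induction in HepG2 cells 24 h after dosing. Endogenous transcription factors drove the cis-regulated reporters; activity was fitted bidirectionally against DMSO.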

The nature of assay [2]: ATG_GRE_CIS: Attagene CIS-FACTORIAL HepG2 Assay for human Glucocorticoid Response Elements (GRE) (AID 2282947). To be noted: HepG2 GRE cis-reporter, Attagene multiplex mRNA; actives raise or lower the signal. A digest of the protocol: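 Read-out: fluorescent reporter-transcript fragments separated by capillary electrophoresis after RT-PCR. Transiently transfected HepG2 cells carrying cis-element-driven reporter units were dosed for 24 h; gain or loss of signal fitted against DMSO control.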

A short description of assay [3]: ATG_ISRE_CIS: Attagene CIS-FACTORIAL HepG2 Assay for human Interferon Regulatory Factor 1 (IRF1) binding to an Interferon-Stimulated Response Element (ISRE) (AID 2282948). Particulars: HepG2 ISRE cis-reporter (Attagene), mRNA transcription readout; actives raise or lower the signal. An outline of the steps: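 Endogenous transcription factor activity read as reporter transcript abundance via RT-PCR and capillary electrophoresis. HepG2 cells transiently transfected, 24 h chemical exposure. Gain or loss fitted against DMSO baseline.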

The nature of assay [4]: ATG_M_32_CIS: Attagene CIS-FACTORIAL HepG2 Assay for M32 Transcription Factor (Internal Marker) (AID 2282949).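 Further: background control marker of the multiplexed CIS panel rather than a real target.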 To be noted: HepG2 Attagene cis-factorial M32 reporter, mRNA; actives raise or lower the signal. A digest of the protocol:
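Using DMSO as baseline, bidirectional curve fits were applied to reporter mRNA signals. These came from transiently transfected HepG2 cells exposed for 24 h, with RNA analysed by RT-PCR, FAM primer extension, HpaI digestion and CE.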

The nature of assay [5]: ATG_M_06_CIS: Attagene CIS-FACTORIAL HepG2 Assay for M06 Transcription Factor (Internal Marker) (AID 2282950). Particulars: HepG2 Attagene CIS-FACTORIAL M06 internal marker reporter; actives raise or lower the signal. A digest of the protocol: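 One of many multiplexed endpoints: HepG2 reporter mRNA after 24 h dosing, detected by RT-PCR and capillary electrophoresis fluorescence; gain or loss of signal analysed against DMSO.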

For assay [6], the target named is Hypoxia-inducible factor 1-alpha (Homo sapiens) (UniProt Q16665). As to the kind of experiment: ATG_HIF1a_CIS: Attagene CIS-FACTORIAL HepG2 Assay for human Hypoxia Inducible Factor 1 (HIF1A) (AID 2282951). Particulars: HepG2 Attagene cis-factorial HIF1a reporter transcription; actives raise or lower the signal. A digest of the protocol:
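In this multiplexed cell assay, HepG2 cells bearing transfected cis reporters are dosed for 24 h and reporter mRNA is read by RT-PCR plus capillary electrophoresis; signal increases and decreases are both scored against DMSO.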

For assay [7], the target named is Hepatocyte nuclear factor 6 (Homo sapiens) (UniProt Q9UBC0). In words: ATG_HNF6_CIS: Attagene CIS-FACTORIAL HepG2 Assay for human Hepatocyte Nuclear Factor 6 (HNF6) (AID 2282952). Particulars: HepG2 Attagene cis-factorial HNF6 reporter transcription; actives raise or lower the signal. A digest of the protocol:
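Activity values derive from bidirectional fitting against DMSO of reporter mRNA levels, measured by capillary electrophoresis of labelled RT-PCR products from HepG2 cells exposed 24 h.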

The target in assay [8] is Heat shock factor protein 1 (Homo sapiens) (UniProt Q00613). In words: ATG_HSE_CIS: Attagene CIS-FACTORIAL HepG2 Assay for human Heat Shock Transcription Factor 1 (HSE) (AID 2282953). Particulars: HepG2 HSE cis-reporter, Attagene RNA transcription; actives raise or lower the signal. A digest of the protocol:
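Using HepG2 with transfected cis-driven reporter constructs, compound effects on endogenous factor activity are scored as reporter mRNA change at 24 h. Detection: RT-PCR, HpaI digestion, capillary electrophoresis; bidirectional fitting to DMSO.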

Assay [9] is described as follows: ATG_MRE_CIS: Attagene CIS-FACTORIAL HepG2 Assay for human Metal Responsive Element (MRE) (AID 2282954). Particulars: HepG2 MRE cis-reporter transcription, Attagene multiplex; actives raise or lower the signal. An outline of the steps:
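RT-PCR/capillary electrophoresis readout of reporter mRNA, 24 h post-dosing, in HepG2 cells transfected with multiplexed cis-regulated reporter constructs. Gain or loss of signal fitted bidirectionally against DMSO baseline.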

Assay [10] deals with Paired box protein Pax-6 (Homo sapiens) (UniProt P26367). As to the kind of experiment: ATG_Pax6_CIS: Attagene CIS-FACTORIAL HepG2 Assay for human Paired Box 6 (PAX6) (AID 2282956). To be noted: HepG2 CIS-FACTORIAL PAX6 reporter transcription, RNA readout; actives raise or lower the signal. An outline of the steps:
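Read-out is reporter transcript level, measured by RT-PCR with fluorescent primer extension and capillary electrophoresis after 24 h dosing of transfected HepG2 cells. Activity in either direction fitted relative to DMSO control.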

Assay [11] in a line: ATG_PXRE_CIS: Attagene CIS-FACTORIAL HepG2 Assay for human Pregnane X Receptor Element (PXRE) (AID 2282957). To be noted: HepG2 Attagene CIS-FACTORIAL PXRE reporter, mRNA; actives raise or lower the signal. A digest of the protocol:
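Fluorescent capillary electrophoresis of amplified reporter cDNA gave the signal, collected 24 h after dosing HepG2 cells that held transfected cis-element reporter constructs.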

Assay [12] is described as follows: ATG_PPRE_CIS: Attagene CIS-FACTORIAL HepG2 Assay for human Peroxisome Proliferator-activated Response Element (PPRE) (AID 2282958). To be noted: HepG2 PPRE cis-element reporter, Attagene transcription factor profiling; actives raise or lower the signal. An outline of the steps: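 Multiplexed reporter transcription units under cis-regulatory promoters were transfected into HepG2 cells to capture endogenous factor activity. A 24 h incubation preceded RNA isolation and fluorescent RT-PCR fragment analysis.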

Assay [13] can be described thus: ATG_RORE_CIS: Attagene CIS-FACTORIAL HepG2 Assay for human RAR-related Orphan Receptor Element (RORE) (AID 2282959). To be noted: HepG2 Attagene cis-factorial RORE reporter, mRNA; actives raise or lower the signal. An outline of the steps:
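Fluorescence intensity of reporter-specific cDNA fragments, separated by capillary electrophoresis, gives the signal. Source: HepG2 liver cells transiently transfected with cis-element reporters and exposed 24 h; DMSO-normalized bidirectional fit.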

In assay [14] the target is Transcription factor Sp1 (Homo sapiens) (UniProt P08047). As to the kind of experiment: ATG_Sp1_CIS: Attagene CIS-FACTORIAL HepG2 Assay for human Specificity Protein 1 (Sp1) (AID 2282961). To be noted: HepG2 Sp1 cis-reporter transcription, actives raise or lower the signal. An outline of the steps: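 Sp1-driven reporter mRNA, read as capillary electrophoresis fluorescence after RT-PCR, in transiently transfected HepG2 cells dosed for 24 h; signal change in either direction relative to DMSO.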

Assay [15] concerns the target Signal transducer and activator of transcription 3 (Homo sapiens) (UniProt P40763). In words: ATG_STAT3_CIS: Attagene CIS-FACTORIAL HepG2 Assay for human Signal Transducer and Activator of Transcription 3 (STAT3) (AID 2282963). Particulars: HepG2, Attagene cis-factorial STAT3 reporter transcription; actives raise or lower the signal. An outline of the steps: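 Readout: fluorescent reporter mRNA fragments resolved by capillary electrophoresis. Setup: HepG2 transfected with MRTUs reporting endogenous transcription-factor activity, dosed 24 h. Gain or loss of signal fitted bidirectionally against DMSO control.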

Assay [16] in a line: ATG_TA_CIS: Attagene CIS-FACTORIAL HepG2 Assay for human TA Basal Promoter (AID 2282964). To be noted: HepG2 Attagene CIS-factorial TA basal promoter reporter; actives raise or lower the signal. An outline of the steps:
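Transient MRTU transfection of HepG2 preceded 24 h compound exposure. Reporter mRNA levels were then read by RT-PCR with capillary electrophoresis, and this background-control endpoint was fitted bidirectionally to DMSO.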

The nature of assay [17]: ATG_TCF_b_cat_CIS: Attagene CIS-FACTORIAL HepG2 Assay for human T-Cell-Factor with beta-catenin (TCF/b-cat) (AID 2282965). To be noted: HepG2 TCF/beta-catenin cis-reporter transcription, actives raise or lower the signal. An outline of the steps: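 Cells of the HepG2 line carry transiently transfected reporter units whose promoters respond to endogenous factors. Twenty-four hours post-dosing, reporter mRNA induction is measured by fluorescent RT-PCR and capillary electrophoresis, with DMSO as baseline.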

Assay [18] in a line: ATG_PBREM_CIS: Attagene CIS-FACTORIAL HepG2 Assay for human Phenobarbital-responsive Enhancer Module (PBREM) (AID 2282955). To be noted: HepG2 PBREM cis-reporter, Attagene multiplexed transcription; actives raise or lower the signal. An outline of the steps:
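After a 24 h incubation with test chemical, transfected HepG2 cells yield total RNA; reporter-specific RT-PCR products are fluorescently labelled, HpaI-digested and resolved by capillary electrophoresis against ROX size standards.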

Assay [19] is described as follows: ATG_Sox_CIS: Attagene CIS-FACTORIAL HepG2 Assay for human SRY-box transcription factor (SOX) (AID 2282960). Particulars: HepG2 Attagene cis-factorial SOX reporter, mRNA; actives raise or lower the signal. An outline of the steps:
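After 24 h of chemical treatment, transfected HepG2 reporter cells are lysed for total RNA. Transcript levels come from RT-PCR with labelled primer extension and capillary electrophoresis, analysed bidirectionally versus DMSO.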

Assay [20] is described as follows: ATG_SREBP_CIS: Attagene CIS-FACTORIAL HepG2 Assay for human Sterol Regulatory Element Binding (SREBP) (AID 2282962). To be noted: HepG2 Attagene cis-factorial SREBP reporter, mRNA; actives raise or lower the signal. An outline of the steps:
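Endogenous SREBP activity read as cis-element-driven reporter transcript in transiently transfected HepG2, 24 h post-dosing; quantified via RT-PCR plus capillary electrophoresis of fluorescent fragments. Gain or loss of signal fitted relative to DMSO baseline.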

Sequence of Heat shock factor protein 1 (Homo sapiens) (Q00613 whole entry, looked up): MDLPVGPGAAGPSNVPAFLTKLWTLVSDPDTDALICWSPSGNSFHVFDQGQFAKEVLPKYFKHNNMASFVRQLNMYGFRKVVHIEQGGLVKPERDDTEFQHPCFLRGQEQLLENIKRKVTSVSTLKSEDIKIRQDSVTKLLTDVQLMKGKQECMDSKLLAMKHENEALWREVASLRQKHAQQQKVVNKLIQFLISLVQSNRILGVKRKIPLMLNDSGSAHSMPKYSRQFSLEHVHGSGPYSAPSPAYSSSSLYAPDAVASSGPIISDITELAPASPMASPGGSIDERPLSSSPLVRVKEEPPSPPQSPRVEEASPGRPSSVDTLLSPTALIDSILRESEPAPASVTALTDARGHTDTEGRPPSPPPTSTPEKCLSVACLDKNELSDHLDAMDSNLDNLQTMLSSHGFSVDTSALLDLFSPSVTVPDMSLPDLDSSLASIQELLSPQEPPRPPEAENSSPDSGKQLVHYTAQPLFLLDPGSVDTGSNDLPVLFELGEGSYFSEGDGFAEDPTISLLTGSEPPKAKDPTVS
Sequence of Bile acid receptor (Homo sapiens) (Q96RI1 whole entry, looked up): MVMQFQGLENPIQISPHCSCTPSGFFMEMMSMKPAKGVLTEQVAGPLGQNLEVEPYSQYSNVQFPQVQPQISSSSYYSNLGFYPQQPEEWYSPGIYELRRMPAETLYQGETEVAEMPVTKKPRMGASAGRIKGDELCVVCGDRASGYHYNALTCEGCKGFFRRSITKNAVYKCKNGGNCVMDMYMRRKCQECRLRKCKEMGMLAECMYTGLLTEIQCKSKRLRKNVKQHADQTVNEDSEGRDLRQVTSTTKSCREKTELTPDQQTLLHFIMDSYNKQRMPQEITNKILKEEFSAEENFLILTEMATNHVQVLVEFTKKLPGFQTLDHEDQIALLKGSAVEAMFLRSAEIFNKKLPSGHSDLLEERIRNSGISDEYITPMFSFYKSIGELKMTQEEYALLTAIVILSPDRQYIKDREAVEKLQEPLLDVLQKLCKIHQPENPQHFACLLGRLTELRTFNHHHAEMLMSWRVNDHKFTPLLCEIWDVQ
Sequence of Paired box protein Pax-6 (Homo sapiens) (P26367 whole entry, looked up): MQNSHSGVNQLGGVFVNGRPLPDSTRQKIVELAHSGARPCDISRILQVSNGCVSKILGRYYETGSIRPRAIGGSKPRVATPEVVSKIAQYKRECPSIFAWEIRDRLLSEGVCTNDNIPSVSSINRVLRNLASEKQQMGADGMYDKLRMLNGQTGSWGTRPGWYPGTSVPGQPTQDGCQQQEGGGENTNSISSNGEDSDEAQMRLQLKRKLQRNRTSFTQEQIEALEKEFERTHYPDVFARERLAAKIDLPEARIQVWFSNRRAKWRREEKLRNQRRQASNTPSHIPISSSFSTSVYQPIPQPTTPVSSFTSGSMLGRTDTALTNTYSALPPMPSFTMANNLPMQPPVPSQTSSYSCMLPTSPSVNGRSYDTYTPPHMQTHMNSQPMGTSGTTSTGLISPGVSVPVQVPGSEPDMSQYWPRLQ
Sequence of Signal transducer and activator of transcription 3 (Homo sapiens) (P40763 whole entry, looked up, the tested form may be a part): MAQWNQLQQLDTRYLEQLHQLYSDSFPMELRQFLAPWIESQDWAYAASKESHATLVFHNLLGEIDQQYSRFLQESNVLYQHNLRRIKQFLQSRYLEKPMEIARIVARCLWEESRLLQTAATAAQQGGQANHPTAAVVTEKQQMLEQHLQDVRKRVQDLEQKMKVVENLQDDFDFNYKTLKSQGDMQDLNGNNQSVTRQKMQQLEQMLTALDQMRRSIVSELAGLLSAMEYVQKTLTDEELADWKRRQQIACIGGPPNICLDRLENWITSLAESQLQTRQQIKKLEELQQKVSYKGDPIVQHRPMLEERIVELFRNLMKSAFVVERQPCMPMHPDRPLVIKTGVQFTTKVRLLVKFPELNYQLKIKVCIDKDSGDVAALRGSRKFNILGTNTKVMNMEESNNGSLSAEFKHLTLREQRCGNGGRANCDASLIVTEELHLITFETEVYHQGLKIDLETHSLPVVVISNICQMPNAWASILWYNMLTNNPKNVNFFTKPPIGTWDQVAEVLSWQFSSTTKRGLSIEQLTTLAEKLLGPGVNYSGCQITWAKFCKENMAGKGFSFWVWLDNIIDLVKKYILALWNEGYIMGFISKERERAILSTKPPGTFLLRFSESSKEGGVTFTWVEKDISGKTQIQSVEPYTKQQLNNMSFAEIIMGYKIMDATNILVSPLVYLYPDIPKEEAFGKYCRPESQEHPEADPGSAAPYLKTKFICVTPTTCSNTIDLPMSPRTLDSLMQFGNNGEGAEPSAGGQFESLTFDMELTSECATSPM
Sequence of Hepatocyte nuclear factor 6 (Homo sapiens) (Q9UBC0 whole entry, looked up): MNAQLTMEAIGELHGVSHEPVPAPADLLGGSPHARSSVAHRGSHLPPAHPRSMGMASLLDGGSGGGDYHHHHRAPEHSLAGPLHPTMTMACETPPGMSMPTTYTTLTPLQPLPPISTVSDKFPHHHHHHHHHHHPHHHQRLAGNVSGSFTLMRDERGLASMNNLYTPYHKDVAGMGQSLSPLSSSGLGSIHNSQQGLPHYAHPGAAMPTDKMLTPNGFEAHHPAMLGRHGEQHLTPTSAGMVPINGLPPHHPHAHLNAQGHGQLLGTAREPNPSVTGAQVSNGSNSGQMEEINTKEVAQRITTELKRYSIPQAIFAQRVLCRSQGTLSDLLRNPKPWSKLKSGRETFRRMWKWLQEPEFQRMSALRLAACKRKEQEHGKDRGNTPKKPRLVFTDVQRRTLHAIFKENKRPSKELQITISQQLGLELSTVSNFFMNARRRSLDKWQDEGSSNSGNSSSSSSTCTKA
Sequence of Transcription factor Sp1 (Homo sapiens) (P08047 whole entry, looked up): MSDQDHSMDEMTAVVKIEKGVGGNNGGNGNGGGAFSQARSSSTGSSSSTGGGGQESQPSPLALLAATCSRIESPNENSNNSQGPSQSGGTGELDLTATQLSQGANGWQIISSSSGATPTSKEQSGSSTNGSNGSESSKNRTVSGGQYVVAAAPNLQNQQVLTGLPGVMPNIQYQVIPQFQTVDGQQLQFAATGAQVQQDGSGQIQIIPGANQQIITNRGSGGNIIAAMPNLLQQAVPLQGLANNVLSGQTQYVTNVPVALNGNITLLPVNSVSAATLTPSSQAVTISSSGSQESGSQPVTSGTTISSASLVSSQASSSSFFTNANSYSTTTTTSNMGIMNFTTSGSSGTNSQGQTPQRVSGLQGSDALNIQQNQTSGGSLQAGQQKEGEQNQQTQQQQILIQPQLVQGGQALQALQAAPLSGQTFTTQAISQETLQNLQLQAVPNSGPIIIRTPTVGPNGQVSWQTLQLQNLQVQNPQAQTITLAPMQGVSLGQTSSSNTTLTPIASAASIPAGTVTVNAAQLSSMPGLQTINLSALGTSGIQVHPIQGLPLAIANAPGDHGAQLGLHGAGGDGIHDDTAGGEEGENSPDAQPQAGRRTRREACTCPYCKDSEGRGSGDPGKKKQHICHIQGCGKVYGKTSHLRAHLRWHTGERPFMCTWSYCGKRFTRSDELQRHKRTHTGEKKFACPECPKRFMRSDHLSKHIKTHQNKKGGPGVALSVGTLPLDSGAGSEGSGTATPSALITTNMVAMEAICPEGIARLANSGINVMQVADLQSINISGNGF
Sequence of Hypoxia-inducible factor 1-alpha (Homo sapiens) (Q16665 whole entry, looked up): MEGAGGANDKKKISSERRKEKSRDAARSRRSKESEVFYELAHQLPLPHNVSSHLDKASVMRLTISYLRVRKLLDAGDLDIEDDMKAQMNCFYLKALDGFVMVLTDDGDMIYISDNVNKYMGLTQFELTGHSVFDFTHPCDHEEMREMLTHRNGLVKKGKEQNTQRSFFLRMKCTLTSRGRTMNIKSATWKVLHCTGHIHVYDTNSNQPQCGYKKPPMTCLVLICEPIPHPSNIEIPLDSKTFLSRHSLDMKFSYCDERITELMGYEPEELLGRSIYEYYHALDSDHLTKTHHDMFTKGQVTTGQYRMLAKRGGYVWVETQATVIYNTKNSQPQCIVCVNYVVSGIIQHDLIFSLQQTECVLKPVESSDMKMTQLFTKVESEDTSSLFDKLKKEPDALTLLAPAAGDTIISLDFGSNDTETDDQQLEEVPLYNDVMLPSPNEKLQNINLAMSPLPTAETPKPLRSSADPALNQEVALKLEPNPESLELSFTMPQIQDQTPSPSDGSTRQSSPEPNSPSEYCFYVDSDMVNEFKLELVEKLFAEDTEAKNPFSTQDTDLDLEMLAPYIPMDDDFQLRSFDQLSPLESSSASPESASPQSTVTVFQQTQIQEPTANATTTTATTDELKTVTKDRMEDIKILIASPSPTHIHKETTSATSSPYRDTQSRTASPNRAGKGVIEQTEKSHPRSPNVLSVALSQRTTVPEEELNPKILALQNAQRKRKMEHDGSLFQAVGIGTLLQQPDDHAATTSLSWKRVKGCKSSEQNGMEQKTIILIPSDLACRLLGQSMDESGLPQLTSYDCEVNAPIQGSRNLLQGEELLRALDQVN

In the case of `CCC(C)=O`, the molecule was called inactive in [1], in assay [2], in [3], in assay [4], in assay [5] and in assay [6]. For the same molecule, the call in [7], in [8], in [9], in [10], in assay [11] and in assay [12] was inactive. Besides, the result in [13], in assay [14], in assay [15], in assay [16] and in assay [17] was inactive.

Usually AC50 stands for the concentration at which the activity in the assay is half-maximal. As to `CS(=O)(=O)c1ccc(C2=C(c3ccccc3)C(=O)OC2)cc1`, the result in [1], in assay [2], in assay [3], in assay [4], in assay [6] and in assay [7] was inactive. Also, the result in assay [8], in [9], in assay [18], in assay [10], in [12] and in assay [13] was inactive. Further, the call in assay [19], in [14], in [20], in assay [15], in assay [16] and in assay [17] was inactive. In assay [11], the AC50 is 20.1 µM (active).

For the molecule `O=c1c(O)c(-c2ccc(O)cc2)oc2cc(O)cc(O)c12`, the result in assay [1], in assay [2], in assay [3], in [4], in [5] and in assay [7] was inactive. In addition, the result in assay [8], in [9], in [18], in assay [12], in assay [13] and in assay [19] was inactive. Besides, the molecule was classed as inactive in [14], in assay [20], in [15], in assay [16] and in assay [17]. In [11], the AC50 is 39.1 µM (active).

In the case of `CCCN(CCC)S(=O)(=O)c1ccc(C(=O)O)cc1`, the outcome in assay [1], in assay [2], in assay [3], in [4], in assay [5] and in [7] was inactive. The molecule was called inactive in [8], in [9], in assay [10], in assay [12], in [13] and in assay [19]. The result in assay [14], in [20], in assay [15], in assay [16] and in assay [17] was inactive. The AC50 in assay [11] is 27.3 µM (active).
